Inconclusive results are not listed. Active and inactive are the calls of the source. The call rests on the fitted dose curve; in most records, active means well fitted cell-killing curve with a large enough effect in the repeat runs; inconclusive means weak or mixed curves, or effect the other way; inactive means flat fitted curve, though single readings scatter.
Test: qHTS RealTime-Glo MT Cell Viability Assay in HEK293 cells - 16 hour (AID 1224872); further: nearly all actives have a fitted effect of over 50% in size; on activity change, negative = cytotoxicity: top concentration of the series differs between compounds
Conditions: RealTime-Glo luminescence; series mostly up to 76.8 µM; activity change, negative = cytotoxicity: at the top concentration
Source text: National Center for Advancing Translational Sciences [NCATS]
NIH Chemical Genomics Center [NCGC]
U.S. Environmental Protection Agency [EPA]
National Institutes of Environmental Health Sciences [NIEHS]
National Toxicology Program [NTP]
U.S. Food and Drug Administration [FDA]
Measure of cell viability is critical in the cell-base assay. Analysis of cell viability is necessary for the characterization of cell responses to cytotoxic drugs and environmental stress. A RealTime-Glo MT Cell Viability Assay to monitor cell viability in real time of continues cell culture during 40 hours of compound treatment was used to screen Tox21 10K library compounds in Hek293 cells. The RealTime-Glo MT Cell Viability Assay is a nonlytic, homogeneous, bioluminescent method to measure cell viability in real time using a simple, plate-based method. The assay involves adding NanoLuc luciferase and a cell-permeant prosubstrate to cells in culture. Viable cells reduce the proprietary prosubstrate to generate a substrate for NanoLuc luciferase. This substrate diffuses from cells into the surrounding culture medium, where it is rapidly used by the NanoLuc Enzyme to produce a luminescent signal. The signal correlates with the number of viable cells, making the assay well suited for cytotoxicity studies.
Tox21 Assay Protocol Summary:
The mixture of Hek293 cell suspension and reagents were dispensed at 600cells/6 ul/well in 1536-well tissue culture treated black solid bottom plates using a Multidrop dispenser. After the assay plates were incubated at a 37 C/5% CO2 incubator for 5 hours, 23 nL of compounds dissolved in DMSO, positive and negative controls was transferred to the assay plate by a pintool work station. The plates were incubated at 37 C for 40 hours. The luminescence intensity were measured at 0h, 8h, 16h, 24h, 32h and 40h time points using ViewLux plate reader during compound treatment.
On the % scale 0 is the no-effect control and ±100 the full control effect; potency means the concentration at half of the fitted maximal effect.

SMILES	activity change, negative = cytotoxicity	Potency
Cc1ccccc1C(N)=O	4.95% (inactive)	
CCn1cc(C(=O)O)c(=O)c2cnc(N3CCCC3)nc21	1.68% [at 6.97 µM] (inactive)	
O=[N+]([O-])c1c(Cl)cc(Cl)cc1Cl	-5.24% (inactive)	
C=C(C)[C@@H]1CC=C(C)C(=O)C1	-2.75% (inactive)	
CCC(=O)CC	7.41% (inactive)	
N#CCC(=O)NN	7.03% [at 35.3 µM] (inactive)	
CC(=O)c1cc(C)oc1C	-0.601% (inactive)	
C/C=C(\C)C(C)=O	-1.85% (inactive)	
C#CCN[C@@H]1CCc2ccccc21	-7.23% [at 35.3 µM] (inactive)	
CC(C)OC(=O)OCOP(=O)(CO[C@H](C)Cn1cnc2c(N)ncnc21)OCOC(=O)OC(C)C	4.07% [at 35.3 µM] (inactive)	
COC(=O)c1ccccc1C(=O)O	0.209% (inactive)	
COc1ccc(CCO)cc1	12% (inactive)	
COC(=O)/C=C\C(=O)O	6.54% (inactive)	
NCCOCCN	17.6% (inactive)	
CC(C)(CO)C(O)C(=O)NCCCO (stereo not given)	5.64% (inactive)	
CC1CCc2c(N3CCC(O)CC3)c(F)cc3c(=O)c(C(=O)O)cn1c23 (stereo not given)	-12.1% [at 35.3 µM] (inactive)	
Cc1cccc(Cl)c1	-4.24% (inactive)	
CCC(C)C(=O)OCCc1ccccc1 (stereo not given)	-2.1% (inactive)	
CCc1occc(=O)c1O	4.2% (inactive)	
COC(=O)c1cc(Cl)cc(Cl)c1	-0.883% (inactive)	

SMILES	activity change, negative = cytotoxicity	Potency
CC(O)COC(C)(C)C (stereo not given)	3.37% (inactive)	
CCC(C)OC(C)CC (stereo not given)	-0.929% (inactive)	
CCCSSCCC	3.01% (inactive)	
CC(C)COC(=O)c1ccccc1	0.0667% (inactive)	
C/C=C(\C)C(=O)OCCc1ccccc1	-1.79% (inactive)	
CC(O)CC(C)O (stereo not given)	-0.493% (inactive)	
COc1cc2c(cc1OC)C(=O)C(CC1CCN(Cc3ccccc3)CC1)C2 (stereo not given)		21.3 µM (active)
CC(C)=CCC[C@@](C)(O)[C@H]1CC=C(C)CC1	0.631% [at 35.3 µM] (inactive)	
CCO[Si](CC)(OCC)OCC	-10.1% (inactive)	
COc1cc2c(cc1OC)CN(C(=O)[C@H](C)N[C@@H](CCc1ccccc1)C(=O)O)[C@H](C(=O)O)C2	8.62% [at 35.3 µM] (inactive)	
CC(S)C(C)S (stereo not given)	15.4% (inactive)	
CN(C)CCN(C)CCO	1.58% (inactive)	
CCNC(=O)NCc1cccc(Cl)c1	1.28% [at 35.3 µM] (inactive)	
CCOCCOCC	0.198% (inactive)	
O=C(O)CCCCCC(=O)O	0.802% (inactive)	
C=CC/C=C/C	1.2% (inactive)	
CC1=C(C(=O)O)N2C(=O)[C@@H](NC(=O)[C@H](N)c3ccccc3)[C@H]2SC1	2.56% [at 35.3 µM] (inactive)	
OC[C@H]1O[C@@H](O[C@@H]2[C@@H](CO)O[C@](O)(CO)[C@H]2O)[C@H](O)[C@@H](O)[C@H]1O	12.1% [at 35.3 µM] (inactive)	
Fc1ccccc1	9.63% (inactive)	
O=C(CCCl)NCCc1ccccc1	1.54% [at 35.3 µM] (inactive)	

Reference: PubChem BioAssay (Tox21)
